Results on eight molecules are retold here after PubChem BioAssay (EPA / NIEHS).

A short description of assay [1]: ACEA_ER_80hr: ACEA Biosciences xCELLigence Real-Time Cell Analysis on Estrogen Receptor Agonism for Proliferation (AID 2282667; active = hit-call score of the fitted dose curve at least 0.9, where 1 is the maximum). The settings on record: T47D proliferation, impedance (xCELLigence), 80 h. The procedure, abridged:
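Cell-growth kinetics were measured by impedance in T47D cells treated continuously with compound (top 100 uM final, 1:4 steps, 8 points). Activity at 80 h was scored as signal gain over the DMSO baseline.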

A short description of assay [2]: APR_HepG2_NuclearSize_24hr: Apredica 24-hour HepG2 Assay for Nuclear Size (AID 2282907). As to conditions: high-content imaging, actives raise or lower the signal. The procedure, abridged:
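Compounds in DMSO (final 0.5%) were added to human HepG2 hepatoma cells at ten concentrations up to 200 uM for 24 hr. Fixed nuclei were stained with Hoechst 33342, and nuclear diameter was quantified from automated images.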

A short description of assay [3]: APR_HepG2_CellLoss_24hr: Apredica 24-hour HepG2 Assay for Cell Loss (AID 2282908).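 For AC50: fit in both directions so a hit may be cell loss or gain.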 As to conditions: high-content imaging. The procedure, abridged:
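Cell number is quantified by fluorescence imaging of Hoechst 33342-stained nuclei following dosing at 0.39–200 uM in 0.5% DMSO. Curves are fitted in both directions from the DMSO baseline.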

A short description of assay [4]: APR_HepG2_MitoticArrest_24hr: Apredica 24-hour HepG2 Assay for Mitotic Arrest (AID 2282910). The settings on record: high-content imaging, actives raise or lower the signal. A digest of the protocol: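 Compounds are dosed onto HepG2 cells across ten concentrations up to 200 uM for 24 hr. Cells are then fixed in 3.7% formaldehyde, permeabilised, and labelled for phospho-histone H3 and nuclei; images are scored by cell cycle analysis and fitted bidirectionally relative to DMSO.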

Assay [5] is described as follows: APR_HepG2_MitoMembPot_24hr: Apredica 24-hour HepG2 Assay for Mitochondrial Membrane Potential (AID 2282911). As to conditions: imaging, actives raise or lower the signal. A digest of the protocol:
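Human hepatoma HepG2 cultures received ten compound concentrations up to 200 uM for 24 hr. Membrane-potential dye signal, captured by automated fluorescence microscopy, was scored for gain or loss against DMSO controls.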

Assay [6] is described as follows: APR_HepG2_MitoMass_24hr: Apredica 24-hour HepG2 Assay for Mitochondrial Mass (AID 2282912). As to conditions: high-content imaging, actives raise or lower the signal. A digest of the protocol:
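The liver line HepG2 was dosed in duplicate across a 0.39–200 uM series, with final DMSO held at 0.5% v/v, and harvested at 24 hr. High-content imaging measured mitochondrial dye staining.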

The nature of assay [7]: APR_HepG2_CellCycleArrest_72hr: Apredica 72-hour HepG2 Assay for Cell Cycle Arrest (AID 2282914). As to conditions: high-content imaging, actives raise or lower the signal. The procedure, abridged:
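Cell cycle arrest in HepG2 was scored from nuclear DNA content after 72 hr compound treatment (0.39–200 uM). Activity, either gain or loss, was fitted against the DMSO baseline.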

Assay [8] can be described thus: APR_HepG2_CellLoss_72hr: Apredica 72-hour HepG2 Assay for Cell Loss (AID 2282915). As to conditions: high-content imaging. A digest of the protocol:
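Cell number comes from Hoechst 33342-labelled nuclei, imaged at 20x after 3.7% formaldehyde fixation. Dosing was 0.39–200 uM, ten concentrations in duplicate, 0.5% DMSO final, for 72 h. Bidirectional fit relative to DMSO baseline.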

A short description of assay [9]: APR_HepG2_P-H2AX_72hr: Apredica 72-hour HepG2 Assay for H2AX Phosphorylation (AID 2282916).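 Note: phospho-histone H2A.x immunostain intensity per cell marking DNA damage.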 As to conditions: imaging, actives raise or lower the signal. A digest of the protocol:
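Following 72 hr treatment with 0.39–200 uM compound, HepG2 cells were formaldehyde-fixed, permeabilized and stained for phospho-H2A.x; signal was measured by high-content imaging and fitted bidirectionally against DMSO controls.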

Assay [10] in a line: APR_HepG2_MitoMembPot_72hr: Apredica 72-hour HepG2 Assay for Mitochondrial Membrane Potential (AID 2282917). As to conditions: imaging, actives raise or lower the signal. The procedure, abridged: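 Membrane potential read by MitoTracker Red CMXRos (250 nM, 30 min, pre-fixation) fluorescence imaging of HepG2 after 72 hr exposure. Ten concentrations, 0.39–200 uM, duplicate wells, 0.5% DMSO; fitted in both directions against DMSO baseline.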

Assay [11] is described as follows: APR_HepG2_MitoticArrest_72hr: Apredica 72-hour HepG2 Assay for Mitotic Arrest (AID 2282918). As to conditions: high-content imaging, actives raise or lower the signal. A digest of the protocol: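 Mitotic arrest in HepG2 is scored from phospho-histone H3 staining after 72 hr dosing across 0.39–200 uM, with DMSO at 0.5% v/v. Nuclei are identified by Hoechst 33342 and fluorescence intensity is quantified per cell.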

The nature of assay [12]: APR_HepG2_MicrotubuleCSK_72hr: Apredica 72-hour HepG2 Assay for Microtubule CSK Stabilty (AID 2282919). The settings on record: HepG2 microtubule cytoskeleton, high-content imaging, actives raise or lower the signal. The procedure, abridged:
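Read-out is tubulin fluorescence intensity from high-content imaging of HepG2 cells, with nuclei identified by Hoechst 33342. Treatment lasts 72 h at 0.39–200 uM, and curves are fitted bidirectionally against the DMSO negative control.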

Assay [13] can be described thus: APR_HepG2_P-H2AX_24hr: Apredica 24-hour HepG2 Assay for H2AX Phosphorylation (AID 2282920). The settings on record: high-content imaging, actives raise or lower the signal. The procedure, abridged:
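Signal comes from a FITC-labeled secondary detecting phospho-histone H2A.x in fixed HepG2 cells, quantified by automated imaging at 20x. Dosing ran 24 hr across 0.39–200 uM with 0.5% v/v DMSO.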

Assay [14] in a line: APR_HepG2_StressKinase_72hr: Apredica 72-hour HepG2 Assay for Stress Kinase (AID 2282921). The settings on record: HepG2 stress kinase (phospho-c-Jun) imaging, actives raise or lower the signal. The procedure, abridged: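 Fluorescence intensity of Cy3-tagged anti-phospho-c-Jun antibody, quantified per cell from Hoechst-defined nuclei across six images per well, served as the read-out following 72 h exposure (0.39–200 uM, 0.5% v/v DMSO).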

Assay [15] is described as follows: APR_HepG2_StressKinase_24hr: Apredica 24-hour HepG2 Assay for Stress Kinase (AID 2282922). As to conditions: HepG2 stress kinase (phospho-c-Jun) imaging, actives raise or lower the signal. A digest of the protocol:
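HepG2, 24 hr dosing, 0.39–200 uM in duplicate, 0.5% DMSO; formaldehyde fix (3.7%), 0.5% Triton X-100; anti-phospho-c-Jun + Cy3 secondary, Hoechst counterstain; ArrayScan imaging; bidirectional curve fit vs DMSO baseline.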

Assay [16] can be described thus: APR_HepG2_MitoMass_72hr: Apredica 72-hour HepG2 Assay for Mitochondrial Mass (AID 2282924).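 Note: MitoTracker Red CMXRos stain intensity per cell imaged as mitochondrial mass.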 The settings on record: high-content imaging, actives raise or lower the signal. The procedure, abridged: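 HepG2, 72 hr cmpd, 10 conc 0.39–200 uM in dup, DMSO 0.5% v/v. MitoTracker Red CMXRos 250 nM 30 min pre-fix; formaldehyde 3.7% fix 30 min RT. HCS imaging, gain/loss fit vs DMSO.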

Assay [17] can be described thus: APR_HepG2_NuclearSize_72hr: Apredica 72-hour HepG2 Assay for Nuclear Size (AID 2282925). As to conditions: high-content imaging, actives raise or lower the signal. A digest of the protocol: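 HepG2; cpd 0.39–200 uM, 10 conc, duplicate; 72 h; DMSO 0.5% v/v; fix 3.7% formaldehyde 30 min RT; Triton permeabilization; Hoechst 2 ug/mL; HCS imaging 20x; nuclear diameter; gain/loss fit vs DMSO.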

Assay [18] in a line: APR_HepG2_p53Act_24hr: Apredica 24-hour HepG2 Assay for p53 Activation (AID 2282913).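 Note: p53 protein immunofluorescence averaged per cell in HepG2 with Hoechst nuclei.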 As to conditions: high-content imaging, actives raise or lower the signal. A digest of the protocol: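 Automated fluorescence imaging quantifies p53 immunostaining in HepG2 cells after a 24 hr exposure (0.39–200 uM, duplicate, 0.5% DMSO). Nuclei are located by Hoechst 33342 staining.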

SMILES strings stand for the structures. Records with an inconclusive call do not appear. Activity calls are given as the source filed them. Rule for the calls, unless noted: active = hit-call score of the fitted dose curve at least 0.9, where 1 is the maximum; inactive = score below 0.9.

In the case of `COCc1nnc(-c2ccc[n+]([O-])c2)n1-c1c(Cl)c(Cl)cc2[nH]c(=O)c(=O)[nH]c12`, the result in assay [1], in [2], in assay [3], in [4], in assay [5] and in assay [6] was inactive. In addition, the outcome in [7], in assay [8], in [9], in assay [10], in assay [11] and in [12] was inactive. The molecule was classed as inactive in assay [13], in [14], in [15], in assay [16] and in assay [17].

As for `CCCCCCCCN(C)C`, the result in assay [1], in assay [2], in assay [3], in assay [4], in [5] and in [6] was inactive. The molecule was classed as inactive in [18], in assay [7], in assay [8], in [9], in [10] and in assay [11]. Further, the result in [12], in [13], in assay [14], in assay [15], in assay [16] and in assay [17] was inactive.

For `CC(C)CCCCCCOC(=O)C1CCCCC1C(=O)OCCCCCCC(C)C` (centres undefined), the result in assay [1], in [2], in assay [3], in assay [4], in assay [5] and in [6] was inactive. Also, the outcome in assay [7], in assay [8], in assay [9], in assay [10], in assay [12] and in [13] was inactive. For the same molecule, the molecule was called inactive in [14], in assay [15], in assay [16] and in [17].

`CCCCOC(=O)c1ccccc1`: the result in assay [1], in [2], in [3], in assay [4], in assay [5] and in [6] was inactive. Also, the result in assay [18], in assay [7], in [8], in [9], in assay [10] and in assay [11] was inactive. Also, the call in [12], in assay [13], in [14], in assay [15], in assay [16] and in assay [17] was inactive.

For `CCCCCCCC1CCC(=O)O1` (centres undefined), the result in [1], in [3], in assay [4], in [5], in [6] and in [18] was inactive. The result in assay [8], in [9], in assay [10], in assay [13], in assay [14] and in assay [15] was inactive. In addition, the molecule was classed as inactive in assay [16].

`CCc1ccc(O)c(C(C)(C)C)c1`: the result in assay [1], in assay [2], in assay [18], in assay [7], in assay [10] and in assay [12] was inactive. The outcome in assay [13], in [15], in assay [16] and in assay [17] was inactive. For the same molecule, the AC50 (usually the concentration giving half of the maximal activity seen) in assay [3] is 83.8 µM (active); in assay [4] it was 101 µM (active); in assay [5], 86.2 µM (active); in [6], 105 µM (active); in assay [8], 80.7 µM (active); in assay [9], 79.6 µM (active). Also, the concentration at half-maximal activity (AC50) in assay [14] is 84.8 µM (active).

For the molecule `NC(=O)NN=Cc1ccc([N+](=O)[O-])o1`, the AC50 in assay [1] was 10.5 µM (active); in assay [3] it was 57.6 µM (active); in assay [7], 56.7 µM (active); in assay [8], 67.8 µM (active); in assay [9], 77.3 µM (active); in [12], 85.4 µM (active). In addition, the concentration at half-maximal activity (AC50) in assay [13] was 72 µM (active). For the same molecule, the call in assay [2], in assay [4], in assay [5], in [6], in assay [18] and in [10] was inactive. The result in assay [14], in assay [15], in assay [16] and in assay [17] was inactive.

As for `O=C1CN(N=Cc2ccc([N+](=O)[O-])o2)C(=O)N1`, the result in assay [1], in [4], in [5], in [6], in [10] and in [14] was inactive. For the same molecule, the molecule was classed as inactive in [15]. For the same molecule, the AC50 in assay [3] is 33.6 µM (active); in assay [18], 58.6 µM (active); in assay [8] it was 41.9 µM (active); in assay [9], 65.2 µM (active); in [13], 56.7 µM (active); in [16] it was 90.5 µM (active).
